Results published in PubChem BioAssay (NCATS).
Unmarked numbers belong to inactive results. Results filed as inconclusive are left out. The source made the active and inactive calls. Unless noted, calls follow the shape of the dose curve; as a rule, active = well fitted curve in either direction with a large enough effect (not every such curve was filed as active); inconclusive = small, poorly fitted or top-dose-only effect, or another doubt; inactive = flat fitted curve, though single readings scatter.

Legend:
[1] = AP1 Signaling Pathway (AID 357); conditions: ME-180 AP-1-bla reporter, EGF-induced, beta-lactamase ratio, 5 h; at 17.2 µM (top of the series) unless noted; also: % is scaled to controls: 0 for no effect and ±100 for the full control effect
Procedure, shortened: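 ME-180 cells with beta-lactamase reporter under AP-1 response element, stimulated with EC50 EGF; compounds tested in titration series, 5 h at 37 °C. CCF4 substrate added 2.5 h at room temperature; 460/530 nm emission ratio gave %activity and AC50.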

[2] = NFAT Signaling Pathway (AID 444); conditions: Jurkat NFAT-bla M1, carbachol, beta-lactamase ratio, 5 h; at 17.2 µM (top of the series) unless noted;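 also: carbachol stimulus at about its EC50 of 1 µM final; % is scaled to controls: 0 for no effect and ±100 for the full control effect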
Procedure, shortened: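 Jurkat cells with NFAT-driven β-lactamase reporter and co-expressed M1 receptor, stimulated with carbachol (final 1 uM, ~EC50), compound titration, 5 h at 37 °C. CCF4 loaded 1 h at RT; 460/530 nm ratio gave %activity and AC50.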

[3] = Stat Signaling Pathway (AID 446); conditions: ME-180 SIE beta-lactamase reporter, IL-6 stimulated, 5 h; at 17.2 µM (top of the series) unless noted;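 also: ME-180 cervical cancer cells given 40 pM IL-6 alongside compound; SIE-controlled beta-lactamase reporter measured as 460/530 nm FRET emission ratio; % is scaled to controls: 0 for no effect and ±100 for the full control effect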
Procedure, shortened: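 Normalization used AC90 stimulation (300 pM IL-6) and AC90 inhibition (125 nM pan-JAK inhibitor at 40 pM IL-6). The underlying signal is SIE-driven beta-lactamase in ME-180 cells after 5 h IL-6 exposure with compound.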

[4] = target: Glucocorticoid receptor (Homo sapiens) (UniProt P04150); assay: GR-GFP Redistribution (AID 450;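 active = compounds whose dose series gives a full or clear partial fitted curve of increased nuclear translocation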; also: potency is read from the fitted curve at half-maximal effect)
Sequence of Glucocorticoid receptor (Homo sapiens) (P04150 whole entry, looked up): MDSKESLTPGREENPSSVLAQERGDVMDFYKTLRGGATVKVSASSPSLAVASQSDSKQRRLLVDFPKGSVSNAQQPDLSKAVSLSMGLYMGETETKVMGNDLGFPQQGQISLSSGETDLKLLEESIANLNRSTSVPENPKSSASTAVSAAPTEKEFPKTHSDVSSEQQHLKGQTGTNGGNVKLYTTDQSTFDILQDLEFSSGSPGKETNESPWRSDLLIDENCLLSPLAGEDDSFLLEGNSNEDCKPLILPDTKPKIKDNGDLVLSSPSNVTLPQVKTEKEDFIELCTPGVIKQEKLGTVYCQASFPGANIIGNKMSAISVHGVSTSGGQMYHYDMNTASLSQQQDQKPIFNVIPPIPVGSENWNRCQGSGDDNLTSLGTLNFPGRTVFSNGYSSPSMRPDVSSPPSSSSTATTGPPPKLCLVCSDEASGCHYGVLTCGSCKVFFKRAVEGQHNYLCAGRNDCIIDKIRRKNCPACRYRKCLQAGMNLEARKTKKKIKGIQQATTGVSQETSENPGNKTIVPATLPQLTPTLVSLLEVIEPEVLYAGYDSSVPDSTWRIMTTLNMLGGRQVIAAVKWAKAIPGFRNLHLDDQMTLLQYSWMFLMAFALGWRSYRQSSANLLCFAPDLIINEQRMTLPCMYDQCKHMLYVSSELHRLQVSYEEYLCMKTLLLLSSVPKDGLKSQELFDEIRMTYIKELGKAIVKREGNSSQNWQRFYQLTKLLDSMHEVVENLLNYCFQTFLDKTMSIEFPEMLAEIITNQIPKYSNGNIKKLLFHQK

[5] = qHTS Assay for Identification of Small Molecule Agonists for Hypoxia Response Element Signaling Pathway (AID 914; active = well fitted activation curve with a large enough effect in the signal ratio, with a control signal flat, not every such curve was filed as active; the % refers to the signal ratio; also: % of control where 0% means no effect); conditions: ME-180 (cervical carcinoma) HRE-bla reporter, beta-lactamase ratio, CoCl2, 17 h; activation: stronger effect = higher value
Procedure, shortened: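 Cells were plated overnight, pin-dosed with compound in a titration series, co-stimulated with EC50 CoCl2 and incubated 17 hours at 37 degrees Celsius. CCF4 substrate was then loaded, and AC50 values came from the 460nm/530nm ratio.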

[6] = target: 3',5'-cyclic-AMP phosphodiesterase 4B (Homo sapiens) (UniProt Q07343); assay: qHTS Assay for Inhibitors of PDE-IV (AID 607; active = well fitted activation curve with a large enough effect in the main read-out, with a control signal flat, not every such curve was filed as active; also: % of control where 0% means no effect)
Sequence of 3',5'-cyclic-AMP phosphodiesterase 4B (Homo sapiens) (Q07343 whole entry, looked up): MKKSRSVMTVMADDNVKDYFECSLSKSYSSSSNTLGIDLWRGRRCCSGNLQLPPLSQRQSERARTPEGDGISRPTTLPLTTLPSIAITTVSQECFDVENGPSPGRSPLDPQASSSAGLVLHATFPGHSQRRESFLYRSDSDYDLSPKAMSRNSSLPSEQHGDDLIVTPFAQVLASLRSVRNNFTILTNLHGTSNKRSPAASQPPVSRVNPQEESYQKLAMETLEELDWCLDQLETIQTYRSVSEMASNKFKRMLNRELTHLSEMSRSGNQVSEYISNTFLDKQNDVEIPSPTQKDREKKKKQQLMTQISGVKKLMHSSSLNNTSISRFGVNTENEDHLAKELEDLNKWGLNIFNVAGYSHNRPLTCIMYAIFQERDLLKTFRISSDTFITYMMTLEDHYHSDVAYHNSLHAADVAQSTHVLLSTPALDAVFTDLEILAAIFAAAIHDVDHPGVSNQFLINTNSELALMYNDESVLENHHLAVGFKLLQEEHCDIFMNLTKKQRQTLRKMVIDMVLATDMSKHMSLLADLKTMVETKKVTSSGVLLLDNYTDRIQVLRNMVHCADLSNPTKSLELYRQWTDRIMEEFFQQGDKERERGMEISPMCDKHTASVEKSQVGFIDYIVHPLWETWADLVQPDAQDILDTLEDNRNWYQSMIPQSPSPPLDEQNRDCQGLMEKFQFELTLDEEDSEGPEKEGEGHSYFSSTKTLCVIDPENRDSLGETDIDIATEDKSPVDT
Procedure, shortened: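 HEK293 ACTOne cells with CNG channel (1000/well), endogenous PDE4; membrane potential dye, compounds up to 22.9 uM final. Fluorescence Ex 535/Em 590; RO 20-1724 (100 uM final) as reference.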

[7] = qHTS Assay for Identification of Small Molecule Agonists for Thrombopoietin (TPO) Signaling Pathway (AID 917; active = well fitted curve in the direction sought with a large enough effect; an effect the other way counts as inactive or inconclusive; also: % is scaled to controls: 0 for no effect and ±100 for the full control effect)
Procedure, shortened: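 Cell-based luciferase reporter screen. Mouse Ba/F3 line stably expressing human TPO receptor; IL-3 removed overnight before plating. Co-treatment with compound and EC50 TPO (26 pM), 24 hrs at 37 C, then luminescence.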

[8] = target: Pyruvate kinase (Leishmania mexicana) (UniProt Q27686); assay: qHTS Validation Assay for Inhibitors of Leishmania Mexicana Pyruvate Kinase (AID 945; active = well fitted curve in the direction sought with a large enough effect; an effect the other way counts as inactive or inconclusive;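 also: 0% = DMSO only neutral control wells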)
Sequence of Pyruvate kinase (Leishmania mexicana) (Q27686 2-499 E452W): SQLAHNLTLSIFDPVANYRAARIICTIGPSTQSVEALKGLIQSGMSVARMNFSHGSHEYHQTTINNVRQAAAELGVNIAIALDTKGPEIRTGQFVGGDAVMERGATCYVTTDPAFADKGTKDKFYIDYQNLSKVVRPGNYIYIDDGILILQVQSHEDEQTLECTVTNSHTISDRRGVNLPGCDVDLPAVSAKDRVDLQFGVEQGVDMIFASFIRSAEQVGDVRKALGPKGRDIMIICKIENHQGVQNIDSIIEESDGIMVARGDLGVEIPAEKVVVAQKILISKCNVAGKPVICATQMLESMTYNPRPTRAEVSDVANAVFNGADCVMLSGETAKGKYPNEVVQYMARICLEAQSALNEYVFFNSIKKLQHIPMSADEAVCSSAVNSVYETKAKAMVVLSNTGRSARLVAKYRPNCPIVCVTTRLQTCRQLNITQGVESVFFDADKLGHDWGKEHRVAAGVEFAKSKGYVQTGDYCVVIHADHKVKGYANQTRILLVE
Procedure, shortened: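 The enzyme is a highly purified E451W mutant of LmPYK used at 0.2 nM. It converts 0.5 mM PEP and 0.1 mM ADP over 1 h at room temperature; product ATP is quantified by luciferase luminescence relative to DMSO controls.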

[9] = target: Pyruvate kinase PKM (Homo sapiens) (UniProt P14618); assay: qHTS Assay for Activators of Human Muscle Pyruvate Kinase (AID 954; active = well fitted curve in the direction sought with a large enough effect, not every such curve was filed as active;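 also: 0% = uninhibited enzyme and -100% = no enzyme or full thiadiazolimine inhibition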)
Sequence of Pyruvate kinase PKM (Homo sapiens) (P14618 whole entry, looked up): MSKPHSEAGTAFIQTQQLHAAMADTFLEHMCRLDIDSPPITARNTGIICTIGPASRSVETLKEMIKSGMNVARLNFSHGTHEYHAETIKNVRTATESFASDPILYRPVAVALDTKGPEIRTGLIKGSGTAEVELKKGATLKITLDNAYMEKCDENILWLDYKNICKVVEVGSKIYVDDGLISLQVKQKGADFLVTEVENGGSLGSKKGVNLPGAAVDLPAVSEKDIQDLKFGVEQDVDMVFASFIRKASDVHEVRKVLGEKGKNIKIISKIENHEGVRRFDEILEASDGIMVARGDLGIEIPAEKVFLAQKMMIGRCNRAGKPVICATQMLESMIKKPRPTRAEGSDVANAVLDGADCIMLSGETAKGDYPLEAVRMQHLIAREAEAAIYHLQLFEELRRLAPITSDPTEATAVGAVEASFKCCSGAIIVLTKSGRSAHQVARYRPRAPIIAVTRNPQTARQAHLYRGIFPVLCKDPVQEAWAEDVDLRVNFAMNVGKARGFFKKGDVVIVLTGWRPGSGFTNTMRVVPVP
Procedure, shortened: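 Compound pinned into substrate mix (0.5 mM PEP, 0.1 mM ADP), then 0.1 nM PKM2 added; 1 h, RT. Stop/detection luciferase reagent added, luminescence read. Normalized to no-inhibition and no-enzyme or reference-inhibitor controls.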

[10] = target: Alpha-galactosidase A (Homo sapiens) (UniProt P06280); assay: Counterscreen for Glucocerebrosidase Inhibitors: qHTS Assay for Human alpha-Galactosidase at pH 4.5 (AID 992; active = well fitted curve in the direction sought with a large enough effect; an effect the other way counts as inactive or inconclusive; also: 0% is about no effect)
Sequence of Alpha-galactosidase A (Homo sapiens) (P06280 whole entry, looked up): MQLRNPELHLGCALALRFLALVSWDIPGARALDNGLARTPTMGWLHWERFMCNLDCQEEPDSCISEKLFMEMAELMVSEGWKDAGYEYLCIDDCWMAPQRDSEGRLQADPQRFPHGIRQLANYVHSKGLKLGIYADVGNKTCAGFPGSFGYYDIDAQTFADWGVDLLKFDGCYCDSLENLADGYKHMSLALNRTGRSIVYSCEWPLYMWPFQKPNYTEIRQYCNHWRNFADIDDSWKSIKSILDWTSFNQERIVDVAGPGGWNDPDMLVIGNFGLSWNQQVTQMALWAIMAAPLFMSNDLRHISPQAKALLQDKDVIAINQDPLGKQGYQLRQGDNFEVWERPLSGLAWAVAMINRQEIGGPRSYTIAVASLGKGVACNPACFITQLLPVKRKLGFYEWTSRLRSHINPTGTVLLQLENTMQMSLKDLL
Procedure, shortened: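 Steps: enzyme (2 nM final), then compound across 0.7 nM to 77 uM, then 80 uM fluorogenic galactopyranoside substrate; incubate 20 min at room temperature; quench at pH 10; measure fluorescence at 365/440 nm.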

[11] = target: alpha-glucosidase (Oryza sativa, rice) (UniProt Q653V4); assay: Counterscreen for Glucocerebrosidase Inhibitors: qHTS Assay for Rice alpha-Glucosidase at pH 5.0 (AID 997; active = well fitted curve in the direction sought with a large enough effect; an effect the other way counts as inactive or inconclusive;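 also: 0% = full activity with enzyme and -100% = basal without enzyme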)
Procedure, shortened: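 Endpoint fluorogenic assay at pH 5.0: compounds (0.7 nM to 77 uM) titrated against 4 nM rice enzyme and 400 uM 4-MU-alpha-glucoside for 20 min at room temperature; NaOH/glycine stop, read ex 365/em 440 nm, Hill-fitted AC50.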

[12] = target: Mitogen-activated protein kinase 10 (Mus musculus) (UniProt Q61831); assay: JNK3 AlphaScreen Assay (AID 530)
Procedure, shortened: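 Activity was read by AlphaScreen after JNK3-containing HepG2 lysate (cytokine pre-activated) phosphorylated biotinylated GST-cJun with 10 uM ATP at room temperature. Phospho-Ser73 cJun antibody with Protein-A acceptor beads provided detection.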

[13] = target: Ubiquitin carboxyl-terminal hydrolase 1 (Homo sapiens) (UniProt O94782); assay: Inhibitors of USP1/UAF1: Pilot qHTS (AID 504865; active = well fitted curve in the direction sought with a large enough effect; an effect the other way counts as inactive or inconclusive;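 also: rhodamine fluorescence freed from ubiquitin-rhodamine substrate followed over time; top concentration of the series differs between compounds; % is scaled to controls: 0 for no effect and ±100 for the full control effect; nearly all actives have a fitted effect of over 35% in size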)
Sequence of Ubiquitin carboxyl-terminal hydrolase 1 (Homo sapiens) (O94782 whole entry, looked up): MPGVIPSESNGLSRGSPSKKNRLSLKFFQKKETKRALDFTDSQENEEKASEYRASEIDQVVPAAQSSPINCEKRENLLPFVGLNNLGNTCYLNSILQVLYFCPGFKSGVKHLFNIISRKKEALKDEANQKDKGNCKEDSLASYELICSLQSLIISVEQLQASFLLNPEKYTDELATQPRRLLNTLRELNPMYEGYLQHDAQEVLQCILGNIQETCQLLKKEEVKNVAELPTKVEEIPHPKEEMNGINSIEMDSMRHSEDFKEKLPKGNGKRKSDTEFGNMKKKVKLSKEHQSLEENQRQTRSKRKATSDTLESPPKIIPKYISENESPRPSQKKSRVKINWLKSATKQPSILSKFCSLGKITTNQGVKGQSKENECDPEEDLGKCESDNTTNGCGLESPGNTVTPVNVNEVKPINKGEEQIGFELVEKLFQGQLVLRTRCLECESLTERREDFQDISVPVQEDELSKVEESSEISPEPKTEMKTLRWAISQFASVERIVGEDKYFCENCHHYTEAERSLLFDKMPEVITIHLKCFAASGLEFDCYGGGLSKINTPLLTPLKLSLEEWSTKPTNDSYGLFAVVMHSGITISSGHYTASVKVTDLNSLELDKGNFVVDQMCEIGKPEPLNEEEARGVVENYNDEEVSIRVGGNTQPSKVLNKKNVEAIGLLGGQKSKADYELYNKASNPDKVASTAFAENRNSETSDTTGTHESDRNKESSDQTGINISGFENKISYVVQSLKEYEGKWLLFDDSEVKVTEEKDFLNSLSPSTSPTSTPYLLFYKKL
Procedure, shortened: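 In 50mM HEPES pH 7.8 containing 0.5mM EDTA, 1mM TCEP, 0.1 mg/ml BSA and 0.01% Tween-20, 1nM USP1/UAF1 is exposed to compound for 15 min, then Ub-Rho (150nM final) is added and fluorescence is read over time.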

COC(=O)[C@H]1CCCN1C(=O)Nc1cccc(Oc2c(F)c(F)c(F)c(F)c2F)c1
activity change, negative = inhibition [1]: -14.6% | activity change, negative = inhibition [2]: -9.08% | activity, negative = inhibition [3]: -7.79% | Potency [4]: > 20.6 µM | activation [5]: -9.38%

COc1ccccc1C1/C(=C(\O)c2ccc3c(c2)OCCO3)C(=O)C(=O)N1CCCN(C)C (stereo not given)
activity change, negative = inhibition [1]: 8.19% | activity change, negative = inhibition [2]: -5.11% | activity, negative = inhibition [3]: 4.48% | Potency [4]: > 20.6 µM | activation [5]: -1.93%

CCOC(=O)CCc1c(C)c(C#N)c2[nH]c3ccccc3n2c1=O
activity change, negative = inhibition [1]: -16.5% | activity change, negative = inhibition [2]: -0.365% | Potency [4]: > 20.6 µM

Cc1cc(=O)oc2c(CN3CCCCC3)c(O)c(Cl)cc12
activity change, negative = inhibition [1]: 22.5% | activity change, negative = inhibition [2]: 23.5% | Potency [4]: > 20.6 µM

c1ccc2c(c1)CCC[C@H]2C1=NCCN1
activity change, negative = inhibition [1]: 4.49% [at 38 µM] | activity change, negative = inhibition [2]: -2.65% [at 38 µM] | activity, negative = inhibition [3]: 7.24% [at 38 µM] | Potency [6]: inactive | Potency [7]: inactive | Potency [8]: inactive | outcome [9]: inactive | outcome [10]: inactive | outcome [11]: inactive

O=C(NC[C@@H]1CCCCN1)c1cc(OCC(F)(F)F)ccc1OCC(F)(F)F
activity change, negative = inhibition [1]: -1.96% | activity change, negative = inhibition [2]: -7.71% | activity, negative = inhibition [3]: 4.72% | Potency [12]: inactive | Potency [6]: inactive | Potency [13]: inactive

O=C1CC(c2ccccc2)n2nc(NS(=O)(=O)c3ccccc3)nc2N1 (stereo not given)
activity change, negative = inhibition [1]: 22.4% | activity change, negative = inhibition [2]: -10.9% | Potency [4]: > 20.6 µM

COc1ccccc1N1CCN(C(=O)c2c(C)cc(=O)oc2C)CC1
activity change, negative = inhibition [1]: 10.3% | activity change, negative = inhibition [2]: -1.71% | Potency [4]: > 20.6 µM

CC(=O)Nc1ccccc1O
activity change, negative = inhibition [1]: 0.55% | activity change, negative = inhibition [2]: 16% | activity, negative = inhibition [3]: 2.83% | activation [5]: 8.91%

CSc1nc2sc3c(c2c(=O)n1C1CCCCC1)CCN(C)C3
activity change, negative = inhibition [1]: -0.967% | activity change, negative = inhibition [2]: -81.1% (active) | Potency [4]: > 20.6 µM

CCOC(=O)CSc1nc(N)c(C#N)c(-c2ccc(OC)cc2)c1C#N
activity change, negative = inhibition [1]: -27.1% | activity change, negative = inhibition [2]: 2.57% | Potency [4]: > 20.6 µM

O=C(Cc1ccccc1)Nc1cccc(-c2nnc(-c3ccco3)o2)c1
activity change, negative = inhibition [1]: -23.3% | activity change, negative = inhibition [2]: 11.7% | Potency [4]: > 20.6 µM

N#Cc1c(N)nc(SCC(=O)NCc2ccc3c(c2)OCO3)c(C#N)c1-c1cccs1
activity change, negative = inhibition [1]: -27.2% | activity change, negative = inhibition [2]: -13.6% | Potency [4]: > 20.6 µM

Cc1cc(COc2ccccc2OCCN2CCN(C)CC2)no1
activity change, negative = inhibition [1]: 21.4% | activity change, negative = inhibition [2]: -13.9% | Potency [4]: > 20.6 µM

C/C(=N\O)C(=O)NCCCNCCCN(C)C
activity change, negative = inhibition [1]: 2.66% | activity change, negative = inhibition [2]: -0.0528% | Potency [4]: > 20.6 µM

O=C(COc1ccccc1)Nc1ccc(-c2nnc(-c3ccco3)o2)cc1
activity change, negative = inhibition [1]: 6.06% | activity change, negative = inhibition [2]: 7.57% | Potency [4]: > 20.6 µM

COc1ccccc1C(CC(=O)Nc1nccs1)c1ccco1 (stereo not given)
activity change, negative = inhibition [1]: -11.9% | activity change, negative = inhibition [2]: -20.1% | Potency [4]: > 20.6 µM

CCC(=O)Nc1ccc(-c2nnc(-c3ccccc3)o2)cc1
activity change, negative = inhibition [1]: 0.816% | activity change, negative = inhibition [2]: 4.89% | Potency [4]: > 20.6 µM

CCOC(=O)c1[nH]c2cc3c(cc2c1NC(=O)CN1CCc2ccccc2C1)OCO3
activity change, negative = inhibition [1]: -23.5% | activity change, negative = inhibition [2]: -10.9% | Potency [4]: > 20.6 µM

O=C(CC(c1ccccc1)c1ccco1)N1CCOCC1 (stereo not given)
activity change, negative = inhibition [1]: -9.46% | activity change, negative = inhibition [2]: 1% | Potency [4]: > 20.6 µM

COc1cc2c(cc1OC)C1(CCCC1)C(N)=C2C#N
activity change, negative = inhibition [1]: -17.7% | activity change, negative = inhibition [2]: -1.71% | Potency [4]: > 20.6 µM

O=C(Nc1ccccn1)c1ccc(=O)[nH]n1
activity change, negative = inhibition [1]: -7.67% | activity change, negative = inhibition [2]: 0.366% | Potency [4]: > 20.6 µM

COc1cc2nc(-c3ccccc3)nc(N3CCCC3)c2cc1OC
activity change, negative = inhibition [1]: 24.5% | activity change, negative = inhibition [2]: -11.3% | Potency [4]: > 20.6 µM

CCCCc1nc(NCCNC(=O)c2ccco2)c(C#N)c2c1CSC(C)(C)C2
activity change, negative = inhibition [1]: -22.7% | activity change, negative = inhibition [2]: 12.2% | Potency [4]: > 20.6 µM

COc1ccc(Cn2ccnc2)cc1Br
activity change, negative = inhibition [1]: 4.25% | activity change, negative = inhibition [2]: -14% | Potency [4]: > 20.6 µM

Cc1cc(=O)oc(C)c1C(=O)NCC(C)NC(=O)c1c(C)cc(=O)oc1C (stereo not given)
activity change, negative = inhibition [1]: 0.223% | activity change, negative = inhibition [2]: 10.2% | Potency [4]: > 20.6 µM

CC(C)(C)n1nnc(CCc2nnn(C(C)(C)C)n2)n1
activity change, negative = inhibition [1]: 1.01% | activity change, negative = inhibition [2]: -17.9% | Potency [4]: > 20.6 µM
